The values that follow come from PubChem BioAssay AID1259423 (Fisher Drug Discovery Resource Center, 2018).

“And” between values parts separate entries of the source, which are not always exact repeats. Equal entries are not always repeated. Screen size: about 270,000 compounds; about 410 (0.15%) were called active. Cut-off read from the data, not from the text of the source: active = activation above about 40%; inactive = the rest, inconclusive results apart. What follows is part of a selection rich in actives, with near analogues and random picks from the rest.

This test has as its system Aedes aegypti neuropeptide Y-like receptor 7 (NPYLR7). Put plainly: agonists of mosquito NPYLR7 receptor, primary screen, cell-based, Aedes aegypti, calcium fluorescence, mosquito biting behavior (AID 1259423).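 Note: 0% = vehicle and 100% = reference agonist at the receptor.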 The following applies: HEK293T NPYLR7/Galpha15, GCaMP6s calcium fluorescence, at 10 µM, stronger effect = higher value.
[1] abbreviates: measured here: Max-Min RFU normalised activation.

Consider `COc1cccc(CN(CC(O)COCC(C)C)CC2CCCO2)c1` (centres undefined), for which the activation was 23.7% (inactive). Under setting [1], the activation was 17.6%.

Take `Cc1csc(=O)n1CCC(=O)OC(C)C(N)=O` (centres undefined): the activation is 1.77% (inactive). In addition, the activation under setting [1] was 0.428%.

Turning to `CCn1c(N2CCN(Cc3cccc4ccccc34)CC2)nc2c1c(=O)[nH]c(=O)n2C`, the activation is 1.95% (inactive). For the same compound, the activation under setting [1] was 4.2%.

As to `CC(=O)c1ccc(C(=O)Nc2sc3c(c2-c2nc4ccccc4s2)CCN(C)C3)cc1`, the activation was 12.4% (inactive). The activation under setting [1] was 11.3%.

Take `CCOc1nc(-c2ccc(C(F)(F)F)cc2)n(-c2ccc(NCC(O)COCc3ccccc3)cc2)n1` (centres undefined): the activation was -2.33% (inactive). The activation under setting [1] is 4.92%.

In the case of `Fc1ccc(-c2cnc(NCCc3ccccn3)cn2)cc1Cl`, the activation was -2.76% (inactive). Besides, the activation under setting [1] is -5.38%.

`COc1ccc(-c2nc(NC(=O)C3CCCC3)sc2C)cc1`: the activation is -2.08% (inactive). Further, the activation under setting [1] was 2.65%.

Take `CC(C)OCCCNC(=O)c1ccc(-c2cccc(C(F)(F)F)c2)s1`: the activation is -2.79% (inactive). Also, the activation under setting [1] was 5.92%.

Take `CC(C)CNC(=O)c1ccc2c(=O)n(Cc3ccccc3)c3nn(CC(N)=O)c(=O)n3c2c1`: the activation was 2.33% (inactive). Moreover, under setting [1], the activation was found to be -0.424%.

In the case of `COc1ccc(C2SCCN2C(=O)c2cc3cc(Br)ccc3oc2=O)cc1` (centres undefined), the activation is 1.99% (inactive). The activation under setting [1] was -4.59%.

Take `CCOc1ccc(NC(=O)CSc2nc3c(c(=O)n2CCOC)SC(C)C3)cc1` (centres undefined): the activation was 3.32% (inactive). Moreover, the activation under setting [1] amounted to 0.972%.

Turning to `COCCNCC(=O)N(Cc1ccccc1)Cc1ccc(C)s1`, the activation is -5.15% (inactive). Also, the activation under setting [1] was -13.2%.

Consider `COc1ccc(CN(CC(O)COCC(C)C)CC2CCCO2)cc1OC` (centres undefined), for which the activation is 1.65% (inactive). For the same compound, under setting [1], the activation was determined as 13.2%.

For the compound `CN1CCOC(CCNC(=O)CCC(=O)N2CCCCCC2)C1` (centres undefined), the activation was 1.36% (inactive). Under setting [1], the activation is -0.93%.

For `O=S(=O)(Nc1ccccc1OC(F)F)c1ccccc1F`, the activation was -1.67% (inactive). Under setting [1], the activation was -2.18%.

As to `COc1ccc(-n2nnc3c(N4CCN(C(=O)c5ccc(Br)o5)CC4)ncnc32)cc1`, the activation is -8.62% (inactive). In addition, the activation under setting [1] was -14.8%.

Turning to `N#CC(=C(O)CSc1ccc2c(c1)OCCO2)c1nc2ccccc2[nH]1`, the activation was 5.29% (inactive). The activation under setting [1] is 3.43%.

For `Brc1ccc(Oc2nc(N3CCCC3)nc(N3CCCC3)n2)cc1`, the activation is -2.87% (inactive). Besides, the activation under setting [1] was -5.23%.

Turning to `CC1CCC(C(C)C)C(OCC(O)CN2CCN(CCO)CC2)C1` (centres undefined), the activation was 0.73% (inactive). For the same compound, under setting [1], the activation is 22.3%.

Consider `CCC(N)(C(=O)OC)c1ccccc1` (centres undefined), for which the activation was 8.89% (inactive). For the same compound, under setting [1], the activation stood at 3.04%.

Regarding `COc1cc(C=C2C=c3c(O)cccc3=C2O)cc(Cl)c1O`, the activation is 203% (active). Further, the activation under setting [1] came out at 183%.

Consider `Cc1c(C(=O)NCc2ccc(C#N)cc2)sc(=O)n1Cc1ccc(C(=O)N(C)C)cc1`, for which the activation is 2.34% (inactive). Moreover, the activation under setting [1] is -0.426%.

For `O=C(c1ccc(-n2cnnn2)cc1)N1CCCC(N2CCCC2)C1` (centres undefined), the activation was 6.38% (inactive). The activation under setting [1] turned out to be 2.39%.

As for `COc1ccc(CCN2CCC(CN(C)C(=O)c3ccoc3)CC2)cc1`, the activation is 13.3% (inactive). Moreover, the activation under setting [1] is 6.16%.

Consider `COc1ccc(C(=O)NNc2nc3c(C)c(C)ccc3s2)cc1`, for which the activation is 3.57% (inactive). Besides, the activation under setting [1] was found to be -0.501%.

Consider `COc1cc2c(cc1OC)C(c1ccccc1)N(C(=O)c1cc3c(s1)-c1ccccc1OC3)CC2` (centres undefined), for which the activation was -0.991% (inactive). For the same compound, the activation under setting [1] was 6.66%.

Consider `Oc1ccc(-c2onc3ccc(Cl)cc23)cc1`, for which the activation was 112% (active). Also, the activation under setting [1] came out at 227%.

Take `O=C1CCC(C(=O)N(Cc2ccc(F)cc2)C2CC2)=NN1c1ccccc1`: the activation is 2.48% (inactive). Further, the activation under setting [1] was 1.4%.

For the compound `O=c1c2ccccc2sn1CN1CCN(c2ccc(C(F)(F)F)cn2)CC1`, the activation was 10.9% (inactive). The activation under setting [1] is 3.72%.

For the compound `CN(C)CC1(O)CCCN(C(=O)c2ccc(N3CCCC3=O)cc2)C1` (centres undefined), the activation is -3.42% (inactive). In addition, the activation under setting [1] was -7.14%.

For the compound `Clc1ccc(-c2noc3c2CN(CCn2cc(Cl)cn2)CC3)cc1`, the activation is 74.9% (active). The activation under setting [1] stood at 54.3%.

`Cc1cccc(C(=O)O/N=C\c2ccc(Br)cc2)c1`: the activation was 0.973% (inactive). In addition, under setting [1], the activation turned out to be 3.02%.

As to `Cc1ccccc1-c1noc(CN2CCN(C(=O)c3cc(C4CC4)[nH]n3)CC2)n1`, the activation is 0.903% (inactive). Besides, the activation under setting [1] was 0.506%.

On to `O=C1NC(c2ccc(Cl)cc2)C(C(=O)c2ccccc2)C(O)(C(F)(F)F)N1` (centres undefined), for which the activation was -3.23% (inactive). In addition, the activation under setting [1] is -4.42%.

For `Fc1ccc(N2CCC(N3CCCC(Nc4ccccc4)C3)CC2)cc1` (centres undefined), the activation was -4.09% (inactive) and -0.074% (inactive). Moreover, the activation under setting [1] is -9.41% and 0.61%.

As for `CC(C)COCC(O)CN(Cc1cccn1C)CC1CCCO1` (centres undefined), the activation was 43.6% (active). The activation under setting [1] was determined as 42.4%.

On to `Cc1nn(-c2ccc(F)cc2F)c(C)c1CCC(=O)N1Cc2cccc3cccc(c23)C1`, for which the activation was 4.97% (inactive). Also, the activation under setting [1] was 3.44%.

In the case of `O=C(c1ccco1)N(Cc1cccc(Cl)c1)CC1CC(c2ccccc2F)=NO1` (centres undefined), the activation is -2.38% (inactive). Besides, the activation under setting [1] worked out at 16.5%.

`COc1cc(C(=O)N2CCOC(c3ccccc3)C2)cc(OC)c1C` (centres undefined): the activation is 77.6% (active). Besides, the activation under setting [1] amounted to 58.9%.

In the case of `COc1ccc(C=CC(=O)c2ccc(I)cc2)cc1OC`, the activation was 1.5% (inactive). Further, the activation under setting [1] is 6.21%.

Take `O=C(NCC1CCCO1)c1cccc(Nc2c(Oc3cccc(Cl)c3)cnn(-c3ccccc3)c2=O)c1` (centres undefined): the activation was 0.00562% (inactive). For the same compound, the activation under setting [1] was 12.8%.

As for `COc1ccc(C(=O)Nc2cc(C(F)(F)F)ccc2Cl)cc1[N+](=O)[O-]`, the activation was 1.83% (inactive). The activation under setting [1] is 0.579%.
